Inconclusive results are not listed. Active and inactive are the calls of the source. Calls come from the whole dose curve; as a rule, active = well fitted inhibition curve with a large enough effect; inconclusive = small, poorly fitted or top-dose-only effect; inactive = flat fitted curve, though single readings scatter.
Key:
Experiment in all cases: qHTS profiling for inhibitors of Plasmodium falciparum proliferation (AID 504749); note: nearly all actives have a fitted effect of over 60% in size
Settings in all cases: P. falciparum in erythrocytes, SYBR Green DNA, 72 h; series mostly up to 28.7 µM
ATS95 = test system: ATS95
Outline: (§1)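 P. falciparum-infected erythrocytes (0.3% parasitemia, 2.5% hematocrit) incubated with compound 72 h at 37 C, 5% CO2. Parasite DNA detected by SYBR Green after lysis, overnight at room temperature; normalised to 0.29 uM artemisinin and DMSO.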

C2A = test system: C2A
Outline: as §1

CP185 = test system: CP185
Outline: as §1

CP194 = test system: CP194
Outline: as §1

CP238 = test system: CP238
Outline: as §1

CP247 = test system: CP247
Outline: as §1

CP265 = test system: CP265
Outline: as §1

CP268 = test system: CP268
Outline: as §1

CP269 = test system: CP269
Outline: as §1

CP286 = test system: CP286
Outline: as §1

CP305 = test system: CP305
Outline: as §1

CP329 = test system: CP329
Outline: as §1

CP335 = test system: CP335
Outline: as §1

DIV30 = test system: DIV30
Outline: as §1

ECU = test system: ECU
Outline: as §1

P93_24 = test system: P93_24
Outline: as §1

PAD = test system: PAD
Outline: as §1

PC26 = test system: PC26
Outline: as §1

SC27B = test system: SC27B
Outline: as §1

TAB109 = test system: TAB109
Outline: as §1

Measured: Potency

COC(=O)[C@@H]1[C@@H]2C[C@H]3c4[nH]c5ccccc5c4CCN3C[C@@H]2CC[C@@H]1O
inactive: ATS95 | C2A | CP185 | CP194 | CP238 | CP247 | CP265 | CP268 | CP269 | CP286 | CP305 | CP329 | CP335 | DIV30 | ECU | P93_24 | PAD | PC26 | SC27B | TAB109

C[C@@H](C(=O)O)c1ccc(-c2ccccc2)c(F)c1
inactive: ATS95 | C2A | CP185 | CP194 | CP238 | CP247 | CP265 | CP268 | CP269 | CP286 | CP305 | CP329 | CP335 | DIV30 | ECU | P93_24 | PAD | PC26 | SC27B | TAB109
